Measured values published in PubChem BioAssay.
Activity calls are given as the source filed them.

What was measured:
[1] = tested on: Human papillomavirus type 1a protein E7 (residues 44-93); assay: small molecules binding HPV E7 44-93 – biochemical, small-molecule microarray, residues 44-93, 635 nm fluorescence, primary screen (AID 1108); details: fluorescence 635 nm, higher = more signal;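 note: E7 fragment applied at 1 µg/mL in TBST for 1 h at 4 C; score combines spot fluorescence with its signal to noise ratio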
[2] = hepatitis C replication reporter changes, two-sided – Huh7 cells, luciferase reporter, HCV replication inhibitor project, primary screen (AID 1109); details: Huh7 HCV replicon luciferase reporter, 48 h; higher = more signal;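 note: huh7 hepatoma cells harbouring a luciferase neomycin HCV replicon reporter; luciferase luminescence as measure of HCV replicon replication; test concentration not given here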
[3] = molecular target: Left-right determination factor 2 (Homo sapiens) (UniProt O00292); assay: small molecules binding LEFTY2 protein – biochemical, small-molecule microarray, 635 nm fluorescence scan, primary screen (AID 1110); details: higher = more signal
[4] = molecular target: Calmodulin-1 (Homo sapiens) (UniProt P0DP23); assay: small molecules binding calmodulin-1 with EGTA – biochemical, small-molecule microarray, Cy5-labelled CALM1, profiling panel (AID 1111); details: Cy5-CALM1 binding fluorescence, higher = more signal;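 note: labelled calmodulin applied in Tris saline Tween buffer holding calcium plus EGTA and DTT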
[5] = molecular target: Calmodulin-1 (Homo sapiens) (UniProt P0DP23); assay: small molecules binding Ca-loaded calmodulin-1 – biochemical, small-molecule microarray, Cy5-labelled CALM1, plus calcium, artefact control for SMM control-protein annotation, profiling panel (AID 1112); details: Cy5-CALM1 binding fluorescence, higher = more signal;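 note: score merges spot fluorescence with signal to noise from triplicate slides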
[6] = probe aWnt5a binding to arrayed compounds – biochemical, biotinylated probe, 635/667 nm fluorescence, primary screen (AID 1113); details: small-molecule microarray, higher = more signal;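 note: score merges 667 nm fluorescence intensity with signal-to-noise per printed feature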
[7] = probe aShh binding to arrayed compounds – biochemical, biotinylated probe, 635/667 nm fluorescence, primary screen (AID 1114); details: small-molecule microarray, higher = more signal;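 note: probe is biotin-labelled aShh protein from a stem cell growth factor screen; measures binding of labelled protein to compounds printed on the slide; score merges feature fluorescence at 667 nm with signal-to-noise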
[8] = probe aNog binding to arrayed compounds – biochemical, biotinylated probe, 635/667 nm fluorescence, primary screen (AID 1115); details: small-molecule microarray, higher = more signal;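 note: probe is biotinylated aNog protein used at 0.15 µg/mL for 1 h at 4 C; z-score combines 667 nm fluorescence of each spot with its signal to noise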
[9] = molecular target: Torsin-1A-interacting protein 1 (Homo sapiens) (UniProt Q5JTV8); assay: compound microarray binding of lysate hLAP1 – cell lysate, small-molecule microarray, COS7 lysate, 635/667 nm fluorescence, primary screen (AID 1116); details: 635 nm fluorescence, higher = more signal
[10] = molecular target: Alpha-bungarotoxin (Bungarus multicinctus) (UniProt P60615); assay: compounds binding labelled alpha-BTX control protein – biochemical, small-molecule microarray, Alexa647 label, 635/667 nm fluorescence, artefact control for SMM control protein annotation, profiling panel (AID 1117); details: alpha-BTX-A647 binding fluorescence, higher = more signal
Albumin (Bos taurus) = Albumin (Bos taurus) (UniProt P02769); assay: compounds binding labelled BSA control protein – biochemical, small-molecule microarray, Alexa647 label, 635/667 nm fluorescence, artefact control for SMM control protein annotation, profiling panel (AID 1118); details: BSA-A647 binding, fluorescence 635 nm, higher = more signal;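 note: score merges 667 nm emission intensity and signal-to-noise per printed compound spot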
[11] = probe aXIP binding to arrayed compounds – biochemical, NeuroSMM set, 635/667 nm fluorescence, primary screen (AID 1119); details: small-molecule microarray, higher = more signal, called active from +8 up or from −8 down;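 note: probe is the protein aXip251-270 applied at 1 µg/mL to compound-printed slides; binding of probe to printed compounds measured as 667 nm fluorescence plus signal to noise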
[12] = probe aNOTCH3 binding on compound microarray – biochemical, small-molecule microarray, 635/667 nm fluorescence, primary screen (AID 1120); details: higher = more signal;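 note: probe is a biotin-tagged antibody raised against NOTCH3 rather than NOTCH3 protein; score merges spot fluorescence near 667 nm with spot signal to noise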
[13] = probe aNOTCH2 binding on compound microarray – biochemical, small-molecule microarray, 635/667 nm fluorescence, primary screen (AID 1121); details: higher = more signal;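 note: score merges feature fluorescence read at 667 nm with its signal to noise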
[14] = molecular target: Carbonic anhydrase 2 (Homo sapiens) (UniProt P00918); assay: compounds binding carbonic anhydrase 2 – biochemical, small-molecule microarray, Alexa647-labelled CAII, profiling panel (AID 1122); details: CAII-A647 binding fluorescence, higher = more signal
[15] = COS7 lysate on small-molecule microarray, probe aHis, 635 nm (AID 1123); details: COS7 cell lysate, fluorescence, higher = more signal;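 note: z-score combines 667nm fluorescence intensity with signal-to-noise per printed compound spot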
[16] = probe aLAP1 signal on lysate-treated microarray – cell lysate, small-molecule microarray, COS7 lysate, primary screen (AID 1124); details: probe aLAP1, fluorescence, higher = more signal;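 note: lysate comes from COS7 cells expressing LAP1 and is applied at 0.3 µg/mL; score merges spot fluorescence near 667 nm with signal-to-noise over triplicate slides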
Sam68 (KHDRBS1) = assay: compounds binding KHDRBS1 protein – biochemical, small-molecule microarray, 635 nm fluorescence, primary screen (AID 1125); details: higher = more signal;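 note: score merges 667 nm channel intensity with signal to noise over triplicate slides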
[17] = tested on: Chordin-like protein 2 (CHRDL2); assay: compounds binding chordin-like 2 – biochemical, small-molecule microarray, 635 nm fluorescence, primary screen (AID 1126); details: fluorescence 635 nm, higher = more signal;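 note: printed compound slides probed with Chrdl2 protein at 4 µg/mL for 1 h at 4 C; score merges 667 nm emission intensity with signal to noise over three replicate slides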
[18] = molecular target: Concanavalin-A (Canavalia ensiformis) (UniProt P02866); assay: compounds binding concanavalin A lectin – biochemical, small-molecule microarray, Alexa647 label, 635 nm, artefact control for SMM control protein annotation, primary screen (AID 1127); details: ConA-A647 binding fluorescence, higher = more signal;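 note: z combines 667 nm emission intensity with signal-to-noise across three replicate slides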
Concanavalin-A (Canavalia ensiformis), sequence (P02866 whole entry, looked up): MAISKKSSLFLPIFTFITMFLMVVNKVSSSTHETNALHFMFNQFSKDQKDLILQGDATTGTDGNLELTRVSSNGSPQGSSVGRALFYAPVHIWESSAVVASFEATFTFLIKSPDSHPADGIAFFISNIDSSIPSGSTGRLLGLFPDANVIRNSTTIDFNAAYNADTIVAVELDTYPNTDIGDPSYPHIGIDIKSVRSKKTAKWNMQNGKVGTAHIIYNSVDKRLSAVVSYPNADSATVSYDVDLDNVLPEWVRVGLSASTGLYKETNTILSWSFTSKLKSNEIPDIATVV

Left-right determination factor 2 (Homo sapiens), sequence (O00292 whole entry, looked up): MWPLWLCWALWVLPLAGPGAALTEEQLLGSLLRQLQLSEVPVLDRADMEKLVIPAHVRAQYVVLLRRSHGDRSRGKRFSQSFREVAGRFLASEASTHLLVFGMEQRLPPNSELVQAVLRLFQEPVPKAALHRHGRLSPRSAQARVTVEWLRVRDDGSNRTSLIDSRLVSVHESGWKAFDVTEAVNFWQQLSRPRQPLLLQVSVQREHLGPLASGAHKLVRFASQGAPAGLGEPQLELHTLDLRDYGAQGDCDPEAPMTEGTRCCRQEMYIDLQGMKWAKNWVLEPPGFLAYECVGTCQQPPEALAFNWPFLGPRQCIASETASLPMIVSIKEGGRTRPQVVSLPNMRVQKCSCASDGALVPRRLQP
Albumin (Bos taurus), sequence (P02769 whole entry, looked up): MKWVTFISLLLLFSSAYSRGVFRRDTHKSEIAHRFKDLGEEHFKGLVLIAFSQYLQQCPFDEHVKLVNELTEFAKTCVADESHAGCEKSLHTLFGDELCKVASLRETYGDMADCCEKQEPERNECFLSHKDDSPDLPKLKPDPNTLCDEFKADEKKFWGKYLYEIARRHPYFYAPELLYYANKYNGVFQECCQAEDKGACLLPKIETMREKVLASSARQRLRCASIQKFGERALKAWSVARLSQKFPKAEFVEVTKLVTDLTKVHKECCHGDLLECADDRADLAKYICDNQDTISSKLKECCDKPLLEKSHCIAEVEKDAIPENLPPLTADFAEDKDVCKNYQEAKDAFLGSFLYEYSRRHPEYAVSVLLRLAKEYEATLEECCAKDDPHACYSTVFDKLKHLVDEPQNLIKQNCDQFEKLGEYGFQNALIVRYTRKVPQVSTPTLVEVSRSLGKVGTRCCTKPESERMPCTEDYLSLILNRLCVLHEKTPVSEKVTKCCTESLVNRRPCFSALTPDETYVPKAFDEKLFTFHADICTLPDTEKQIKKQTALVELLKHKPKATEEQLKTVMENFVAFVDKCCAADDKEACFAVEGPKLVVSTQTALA
Torsin-1A-interacting protein 1 (Homo sapiens), sequence (Q5JTV8 whole entry, looked up): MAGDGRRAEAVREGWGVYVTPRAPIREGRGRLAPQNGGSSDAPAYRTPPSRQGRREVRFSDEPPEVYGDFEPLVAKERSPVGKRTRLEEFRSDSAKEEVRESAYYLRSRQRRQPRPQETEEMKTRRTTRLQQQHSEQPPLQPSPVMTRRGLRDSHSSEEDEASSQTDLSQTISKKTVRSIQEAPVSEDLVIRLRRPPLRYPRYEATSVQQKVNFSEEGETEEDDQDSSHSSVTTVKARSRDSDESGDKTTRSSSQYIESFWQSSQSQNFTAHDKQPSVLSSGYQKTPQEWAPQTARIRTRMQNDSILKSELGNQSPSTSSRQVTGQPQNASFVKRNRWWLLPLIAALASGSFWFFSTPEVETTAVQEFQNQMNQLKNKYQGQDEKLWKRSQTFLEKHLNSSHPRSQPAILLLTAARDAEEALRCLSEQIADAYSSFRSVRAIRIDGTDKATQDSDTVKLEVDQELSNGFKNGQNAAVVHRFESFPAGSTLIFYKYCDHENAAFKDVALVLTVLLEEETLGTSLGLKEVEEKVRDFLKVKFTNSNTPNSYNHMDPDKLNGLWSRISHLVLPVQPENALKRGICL
Alpha-bungarotoxin (Bungarus multicinctus), sequence (P60615 whole entry, looked up): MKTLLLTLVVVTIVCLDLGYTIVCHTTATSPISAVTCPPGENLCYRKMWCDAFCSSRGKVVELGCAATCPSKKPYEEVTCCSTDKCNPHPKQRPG

Row | SMILES | composite z-score [1] | z-score [2] | composite z-score [3] | composite z-score [4] | composite z-score [5] | composite z-score [6] | composite z-score [7] | composite z-score [8] | composite z-score [9] | composite z-score [10] | composite z-score (Albumin (Bos taurus)) | composite Z-score [11] | composite z-score [12] | composite z-score [13] | composite z-score [14] | composite z-score [15] | composite z-score [16] | composite z-score (Sam68 (KHDRBS1)) | composite z-score [17] | composite z-score [18]
1 | N#Cc1ccc(C(O)C2C=CC3C(=O)N(c4ccccc4)C(=O)C3N2Nc2ccc([N+](=O)[O-])cc2)cc1 (stereo not given) | 0.632 | -1.2 | 0.0058 | 2.16 | 1.14 | 0.222 | 0.0434 | 0.595 | 1.69 | 1.96 | 0.895 | 0.453 (inactive) | 0.0749 | 0.0912 | 0.748 | 2.45 | 1.05 | 1.28 | -0.558 | 1.23
2 | C=CCC(OC(C)=O)[C@@H]1[C@@H](N(Cc2ccc(-c3cccc(C(F)(F)F)c3)o2)C(=O)Cc2ccc(F)cc2)c2cc(OCCCO)ccc2N1C(=O)c1ccc2ccccc2c1 (stereo not given in full) | -1.18 | -0.735 | -0.72 | -0.681 | -0.214 | -0.0548 | -0.221 | -0.624 | 0.0175 | -0.318 | -0.229 | -0.0127 (inactive) | -0.0813 | -0.117 | -0.351 | 0.0261 | -0.211 | -0.749 | -0.0715 | -1.35
3 | COCCOC(=O)N1C(=O)[C@@]2(c3cc(C#CCCO)ccc31)[C@H](C(=O)N1CCN(c3ncccn3)CC1)[C@H]1C(=O)O[C@H](c3ccccc3)[C@H](c3ccccc3)N1[C@@H]2c1ccc(O)cc1 | 0.228 | -1.65 | 0.0272 | -0.444 | -0.559 | -0.0179 | 0.0074 | 1.01 | 0.894 | 1.85 | 0.506 | 0.168 (inactive) | -0.236 | -0.245 | 0.244 | 1.4 | 0.298 | 1.29 | 0.182 | 0.983
4 | C=CCC(OC(C)=O)[C@@H]1[C@@H](N(Cc2cc3ccccc3o2)C(=O)c2ccc(-c3ccccc3)cc2)c2cc(OCCCO)ccc2N1C(=O)c1ccc2ccccc2n1 (stereo not given in full) | 0.061 | 0.104 | 0.163 | -0.12 | 0.898 | 0.107 | -0.124 | -0.961 | 0.554 | 0.113 | 0.593 | 0.176 (inactive) | -0.0362 | -0.0901 | 0.0088 | 0.23 | 0.269 | -0.626 | 0.163 | -1.34
5 | Cc1ccc(S[C@]2(C(=O)NCC(F)(F)F)CC(=O)N(C3CCCCC3)[C@@H]2c2ccc(CO)cc2)cc1 | 0.82 | -0.759 | -0.431 | 1.26 | 0.27 | -0.1 | 0.0875 | -0.546 | -0.163 | 0.28 | 0.344 | 0.399 (inactive) | -0.161 | -0.11 | 0.702 | 2 | 0.298 | 0.626 | -0.339 | -0.123
6 | CCOC(=O)C1=C[C@@H](C(C)(C)C)N(S(=O)(=O)c2ccc(C)cc2)[C@H]1c1ccccc1Cl | 0.694 | -1.8 | 0.633 | 1.95 | 0.84 | 0.1 | -0.177 | 0.527 | 1.13 | 1.73 | 0.981 | 0.102 (inactive) | 0.0203 | 0.0423 | 0.223 | 1.72 | 0.472 | 1.32 | -0.584 | 1.12
7 | COCCCN1C(=O)[C@@]2(Cc3ccccc31)c1ccccc1C(=O)N(Cc1ccccc1OC)[C@H]2c1ccc(CO)cc1 | -0.739 | -0.185 | -0.283 | 0.0145 | -0.0984 | 0.0759 | -0.138 | 0.417 | 0.145 | 0.212 | 0.345 | 0.449 (inactive) | -0.147 | -0.101 | 0.799 | 0.374 | 1.34 | -0.0726 | -1.21 | 0.254
8 | CN(C)C(=O)[C@]1(Cc2ccccc2CN=[N+]=[N-])N=C(c2ccc(OCCCO)cc2)O[C@@H]1c1ccccc1N=[N+]=[N-] | 1.44 | -1.6 | -0.472 | 1.71 | 0.422 | -0.0161 | 0.0639 | 0.526 | 0.609 | 1.14 | 0.873 | -0.118 (inactive) | -0.155 | -0.153 | 0.58 | 2.68 | -0.339 | 1.3 | -0.534 | 1.07
9 | CC(C)C[C@@H]1NC(=O)C([C@@H](C)OCc2ccccc2)NC(=O)[C@@]23C(=O)N[C@@H](Cc4ccccc4)C2[C@H](C)[C@@]2(C)O[C@H]2C3/C=C/CC/C=C/CNC1=O (stereo not given in full) | 1.12 | -2.63 | 0.458 | -0.407 | -0.543 | -0.15 | -0.0064 | -0.24 | 0.0641 | -0.0687 | 0.438 | -0.0807 (inactive) | -0.0647 | -0.128 | 0.469 | 0.73 | 0.184 | 1.34 | 0.554 | 0.329
10 | CC(C)C[C@@H]1NC(=O)[C@@H]2C[C@H](C(=O)O)[C@H](c3ccc(O)cc3)N2C1=O | 0.309 | -0.836 | 0.695 | 1.31 | 0.192 | -0.0512 | 0.0611 | 0.116 | 1.22 | 1.64 | -1.01 | 0.102 (inactive) | 0.0488 | -0.106 | 0.558 | 0.68 | 0.186 | 1.31 | 1.15 | 1.21
11 | Cc1ccc(S[C@]2(C(=O)NCCCN(C)C)CC(=O)N(Cc3ccccc3Cl)[C@@H]2c2ccc(CO)cc2I)cc1 | -0.177 | -1.55 | -1.7 | 0.0681 | 0.283 | -0.1 | -0.0681 | 0.692 | 0.49 | 2.46 | -0.153 | 0.153 (inactive) | -0.136 | -0.142 | 0.815 | 0.429 | 0.0345 | -0.406 | -0.697 | -0.708
